# AmpC inh no detg – AmpC beta-lactamase inhibition without detergent. P00811. AmpC nitrocefin hydrolysis, absorbance 480 nm, 0.0001% Triton. Potency, µM (titrated, usually from 57.1 µM), for the others: at the top dose activity change, negative = inhibition, hits mostly inhibitors. 0.52% of 330,000 active;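 further: potency means the concentration at half of the fitted maximal effect; plate controls were no compound for no effect and no enzyme for full effect; nearly all actives have a fitted effect of over 20% in size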
# Target sequence (P00811 whole entry, looked up): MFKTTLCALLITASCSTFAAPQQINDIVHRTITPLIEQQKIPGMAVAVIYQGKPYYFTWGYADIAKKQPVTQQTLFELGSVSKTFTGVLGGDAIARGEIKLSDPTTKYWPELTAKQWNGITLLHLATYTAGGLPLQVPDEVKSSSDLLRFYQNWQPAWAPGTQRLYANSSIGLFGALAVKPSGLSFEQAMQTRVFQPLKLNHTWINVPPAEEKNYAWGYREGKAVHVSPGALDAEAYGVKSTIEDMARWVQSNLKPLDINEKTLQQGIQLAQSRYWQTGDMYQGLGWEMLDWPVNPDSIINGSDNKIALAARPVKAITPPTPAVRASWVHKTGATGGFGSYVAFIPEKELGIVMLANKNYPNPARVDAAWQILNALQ
#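 20 mM phosphate pH 7.0 + 0.01% (detergent screen) or 0.0001% Triton X-100; 5.3 nM AmpC reagent; cpd preinc 15 min RT; nitrocefin (800 uM stock) to start; A480 q20 s × 4 min; Activity was normalised to no-enzyme and no-compound control wells.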
# AmpC detergent – inhibitors of E. coli AmpC beta-lactamase with detergent; Potency, µM (top dose mostly 114 µM), for inactives: at the highest dose activity change, negative = inhibition, actives largely listed as inhibitors; P00811; 0.041% of 370,000 active; AmpC hydrolysis of nitrocefin, absorbance 480 nm, 0.01% Triton;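 further: potency means the concentration at half of the fitted maximal effect; 0% = no-compound wells and -100% = no-enzyme wells; nearly all actives have a fitted effect of over 25% in size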
#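 20 mM phosphate pH 7.0 + 0.01% (detergent screen) or 0.0001% Triton X-100; 5.3 nM AmpC reagent; cpd preinc 15 min RT; nitrocefin (800 uM stock) to start; A480 q20 s × 4 min; Activity was normalised to no-enzyme and no-compound control wells.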
# HCMV antiviral – inhibitors of human cytomegalovirus | HFF cells, HCMV-luciferase reporter, 72 h; hits give low values | activity change, negative = inhibition, % at 57.5 µM | 4.5% of 410,000 active | AID 1259415; in the data active means activity change below about -60%; inconclusive means no clear call, values can overlap the other calls; inactive means above about -39%
#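 Steps: HFFs plated, 16 h 37C; compounds added; HCMV-luciferase added to MOI 1 PFU/cell; 72 h 37C; OneGlo reagent, 5 min room temperature; luminescence read, normalized to controls.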
# HCV inhibitor – inhibitors of hepatitis C virus infection | Potency, µM (highest dose often 41.8 µM), inactives show top-dose activity change, negative = inhibition, hits mostly inhibitors | Huh7.5.1 HCVcc-Cre infection, luciferase reporter, 44 h | 3.4% of 340,000 active | AID 651820; further: potency means the concentration at half of the fitted maximal effect
#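 Reporter virus HCVcc-Cre (~0.5 moi) infects cells exposed to compound; seeding density 1,000 cells/well with 4 h settling beforehand. Luminescence, 15 sec read, taken 44 h post-infection following a 15 min RT substrate incubation.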
# FMDV antiviral – antivirals against foot and mouth disease virus; FMDV antiviral cell-based qHTS; Potency, µM (highest dose often 57.9 µM), for inactives: at the highest dose activity change, negative = inhibition, hits mostly inhibitors; 1.2% of 410,000 active; calls by dose curve; tested in HEK293T cells; further: read-out not given here; potency means the concentration at half of the fitted maximal effect; nearly all actives have a fitted effect of over 45% in size
# Numbers without * were called inactive; ? = inconclusive; . = no result given; ! = not active in a repeat; [ ] = dose if it differs, or a comment. Hits are enriched below; roughly 7.3% of the tested compounds scored in any of these assays. Unless noted, the call rests on the fitted dose curve; in most records, active means well fitted curve in the direction sought with a large enough effect; inconclusive means small, poorly fitted or top-dose-only effect, or another doubt; inactive means no such curve, though single readings can be large; an effect the other way counts as inactive or inconclusive. Unless noted, on the % scale 0 is the no-effect control and ±100 the full control effect.
SMILES,AmpC inh no detg,AmpC detergent,HCMV antiviral,HCV inhibitor,FMDV antiviral
O=C(CSc1ccc2ccccc2c1)N1CCN(c2ccc(O)cc2)CC1,-22%,4%,-78*,-22%,7%
O=C(NCc1ccccc1)C(c1ccccc1F)N(C(=O)c1csnn1)C1CCCC1 (centres undefined),1%,?,?,22%,20%
Cc1ccc(S(=O)(=O)CC2CSc3nc(N)cc(=O)n32)cc1 (centres undefined),0%,-16%,4,9%,0%
CC(=O)c1ccc(N2CCN(C(=O)c3cc4c(-c5ccccc5F)nn(C)c4s3)CC2)cc1,124%,?,-13,14µM*,?
CCOC(=O)N1CCN(C(=O)c2cc3c(-c4cccc(OC)c4)nn(C)c3s2)CC1,125%,0%,9,8.9µM*,?
Cn1c(SCc2ccc([N+](=O)[O-])cc2)nnc1-c1ccncc1,-3%,-1%,?,-1%,-23%
COc1c(C)cc(C(=O)C2CCCN(C(=O)c3ccoc3)C2)cc1C (centres undefined),36%,5%,-81*,9%,0%
CCOC(=O)N1CCC(NC(=O)Cc2ccccc2)CC1,0%,?,11,7%,0%
CCCCC#Cc1nc(NC)c2ncn([C@@H]3O[C@@H](CO)[C@H](O)[C@H]3O)c2n1,.,.,.,.,-17%
Cc1cc(C)n2nc(SCC(=O)c3cc(C)n(CC4CCCO4)c3C)nc2n1 (centres undefined),80%,3%,-70*,?,?
COc1ccc(NC(=O)COc2ccc(N(C)S(=O)(=O)c3ccc(Cl)cc3)cc2)cc1OC,26%,?,-88*,0.63µM*,10µM*
O=S(=O)(NC(=S)NC1CCCCC1)c1ccc(Br)cc1,-20%,2%,-23,14%,10%
Cc1ccc(OCC(=O)N2CCN(Cc3ccc4c(c3)OCO4)CC2)cc1,-8%[11.4 µM],?,-15,-6%,?
COc1cccc(CNC(=O)c2c(OC)cc(=O)n3c2CCN(C(=O)c2csc(C)n2)CC3)c1,.,.,.,.,20%
Cc1sc(NC(=O)C2CSC3(C)CCC(=O)N23)nc1-c1ccc(F)cc1 (centres undefined),10%,-3%,-4,14µM*,-13%
O=C(OCCC12CC3CC(CC(C3)C1)C2)c1ccc(NCc2cc(O)ccc2O)cc1,.,.,-77*,2.2µM*,?
C/C(N)=C(/C#N)C(=O)CSc1nc2cc(Cl)ccc2c(=O)n1-c1ccc(C)cc1,-25%,4%,?,7.1µM*,-17%
COc1ccc(C(=O)N/N=C/C23CC[C@@H](O)CC2(O)CC[C@@H]2[C@@H]3CCC3(C)C(C4=CC(=O)OC4)CCC23O)cc1 (some centres undefined),48%,-1%,-82*,3%,?
Cc1ccc(CSc2nnc(SCC(=O)N/N=C/C=C/c3ccccc3[N+](=O)[O-])s2)cc1,-37%,-3%,-78*,13%,0%
CC(=O)OCCNc1cc(SCc2ccco2)c2nonc2c1[N+](=O)[O-],-15%,-6%,.,?,32µM*
COc1ccccc1N1CCN(C(=O)c2ccc(-c3ccc(Cl)cc3)o2)CC1,92%,?,-12,3.2µM*,-21%
C=C(C(=O)c1ccccc1)C(C)CC(=O)c1ccccc1 (centres undefined),-24%,-20%,-82*,?,28µM*
Nc1nc(NCC2CCCO2)nc(Nc2ccc(Cl)cc2)c1[N+](=O)[O-] (centres undefined),0%,-3%,-69*,-10%,-25%
O=C(c1cnsn1)N1CCCC(Nc2ccc(F)c(F)c2)C1 (centres undefined),1%,0%,5,16%,-23%
CC1CCN(C(=O)CSc2nc(=O)n3ccccc3n2)CC1,-8%,?,-32,-4%,-16%
CCn1cc(C(=O)N2CCN(c3ccc(F)cc3)CC2)c(=O)c2cc(S(=O)(=O)N3CCOCC3)ccc21,.,3%,10,.,0%
COc1cccc(N=Nc2ccc3cccnc3c2O)c1,-37%,-15%,-100*,2µM*,35%
O=[N+]([O-])c1ccc(CSc2nnc(Cc3ccccc3)n2-c2ccc(F)cc2)cc1,44%,2%,?,-2%,-30%
CC1CC(C)CN(CC(=O)N2CCCc3c2c(=O)oc2ccc(OCc4ccccc4)cc32)C1 (centres undefined),40%,-6%,-7,11µM*,?
CCn1c2ccccc2c2cc(NC(=O)COC(=O)c3ccc(O)cc3)ccc21,?,-4%,-12,?,-14%

# High-throughput results (PubChem)
